Experimental data: PubChem BioAssay (NCATS)
Records with an inconclusive call do not appear. The source made the active and inactive calls. Calls come from the whole dose curve; as a rule, active = well fitted cell-killing curve with a large enough effect; inconclusive = small, poorly fitted or top-dose-only effect, or effect the other way; inactive = flat fitted curve, though single readings scatter.

Assay: MultiTox-Fluor Cytotoxicity Assay - LYMP1-001 - Dead Cells (AID 946);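 note: cells exposed to compound for 16 h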
Details: LYMP1-001 lymphoblastoid cells, dead-cell protease fluorescence; series mostly up to 92.2 µM
Excerpt: NIH Chemical Genomics Center [NCGC]
NIH Molecular Libraries Screening Centers Network [MLSCN]
National Institutes of Environmental Health Sciences [NIEHS]
National Toxicology Program [NTP]
We have developed a 1536-well cell-based assay for quantitative high throughput screening (qHTS) against a number of cell lines to determine in vitro cytotoxicity of small molecules. This particular assay uses a human lymphoblastoid cell line (LYMP1-001) purchased from Coriell Institute for Medical Research.
NCGC Assay Protocol Summary:
The MultiTox-Fluor Cytotoxicity Assay (Promega) is a homogeneous method to simultaneously measure the relative number of live and dead cells in culture by detecting changes in cell membrane integrity. There are two fluorogenic peptide substrates in the assay reagent. Viable cells are determined when the cell-permeant substrate (GF-AFC) enters the cell and is cleaved by protease from live cells resulting in liberated fluorophore. This live-cell protease activity restricted to viable cells is proportional to cell number. The dead cells are determined by using fluorogenic cell-impermeant peptide substrate (bis-AAF-R110) which cleaved by dead cell proteases leaking from damaged cell membrane.
Using the MultiTox-Fluor Cytotoxicity Assay, the relative number of dead cells was measured in the lymphoblastoid cell line with complete culture medium following compound treatment for 16 hours. The assay was performed in opaque black Kalypsys 1536-well plates. In the screen, tetraoctylammonium bromide was used as positive control. Library compounds were measured for their ability to cause acute toxicity in the cell line, as reflected by an increase in dead cell protease activity, in a concentration-dependent manner. Data were normalized to the controls for basal activity (DMSO only) and 100% stimulation (15 uM tetraoctylammonium bromide). AC50 values were determined from concentration-response data modeled with the standard Hill equation.
qHTS protocol for MultiTox-Fluor Cytotoxicity assay
[Step] [Parameter] [Value] [Description]
1. Reagent; 5 uL; 2500 lymphoblastoid cells/well
2. Time; 5 hr; 37 C incubation
4. Controls; 23 nL; Tetraoctylammonium bromide 6.4pM to 92 uM
5. Time; 16 hr; 37 C incubation
6. Reagent; 5 uL; MuliTox-Fluor Assay reagent
7. Time; 60 min; Room Temperature
8. Detection; dead-cell fluorescence (Ex/Em=485/520); EnVision plate reader
Keywords: cytotoxicity, lymphoblastoid cell line, fluorescence, NTPHTS, NTPHTS_NCGC, NIEHS, EPA, DSSTox, MLSMR, MLSCN, NIH Roadmap, qHTS, NCGC

| SMILES | outcome |
| --- | --- |
| COc1ccc(O)cc1 | inactive |
| Cc1cc(C)nc(NS(=O)(=O)c2ccc(N)cc2)n1 | inactive |
| CC(=O)NS(=O)(=O)c1ccc(N)cc1 | inactive |
| O=C1c2cccc(O)c2C(=O)c2c(O)cccc21 | inactive |
| CCCCCCCC(=O)OCC(COC(=O)CCCCCCC)OC(=O)CCCCCCC | inactive |
| CC(=O)Nc1ccccc1 | inactive |
| O=C1C(c2[nH]c3ccccc3c2O)=Nc2ccccc21 | inactive |
| CC1CC(OC(=O)c2ccccc2O)CC(C)(C)C1 (configuration not stated) | inactive |
| Cc1cc(=O)[nH]c(=S)[nH]1 | inactive |
| C=CCNC(N)=S | inactive |
| CCCCOC(=O)c1ccc(N)cc1 | inactive |
| CCCCCC(N)=O | inactive |
| FC(F)(F)C(Cl)Br (configuration not stated) | inactive |
| CC(=O)Nc1cccc(O)c1 | inactive |
| Nc1ccc(S(=O)(=O)c2ccc(N)cc2)cc1 | inactive |
| CCCC(O)C(CC)CO (configuration not stated) | inactive |
| CC(=O)Nc1ccc(C(=O)O)cc1 | inactive |
| Cc1c(N(C)C)c(=O)n(-c2ccccc2)n1C | inactive |
| O=C(c1ccccc1)C(O)c1ccccc1 (configuration not stated) | inactive |
| CC(=O)OCC(COC(C)=O)OC(C)=O | inactive |
| O=C(O)CCCCC1CCSS1 (configuration not stated) | inactive |
| CCN(CC)C(=O)c1cccc(C)c1 | inactive |
